Among all 59,000 compounds or so, about 60 (0.1%) were called active. How the calls were made is not given here. The sample as a whole holds a higher share of actives than the screen did.
Assay: qHTS Assay for Spectroscopic Profiling in A488 Spectral Region
Details: compound autofluorescence
Source text: NIH Molecular Libraries Screening Centers Network [MLSCN]
NIH Chemical Genomics Center [NCGC]
Occasionally, the artifactual effect may originate from the compounds own spectral or other biophysical properties which generally tend to track its assay concentration. Pre-screening/profiling the library with respect to the compounds spectral properties should help one exclude false positives early on. While the most informative fluorescent profiling data set is obtained by performing a full excitation and emission scan of each well by using a monochromator-based plate reader, such an approach is practical only on a very limited scale as scanning each well requires long time. An alternative approach, applied here, is to perform plate reader scans using selected excitation and emission wavelength pairs to generate a multidimensional relational database that correlates compound concentration and the respective relative fluorescence intensity at a given wavelength set. A standard curve of Alexa 488 (A488) present on each plate as six-point concentration series, was used to compute a normalized fluorescence response, termed dye-equivalent concentration, for each compound at each concentration.
NCGC Assay Protocol Summary:
100 mM Tris buffer, pH 8.0
The wells in columns 1 through 4 of a Kalypsys polypropylene 1536-well compound plate were filled with standard solutions of fluorophore corresponding to the spectral region of interest. Solutions of A488 were placed in the following wells: Y1, Z1: 3 mM, Y2, Z2: 300 uM, Y3, Z3: 30 uM, Y4, Z4: zero (DMSO), AA1, AB1: 3 uM, AA2, AB2: 900 nM, AA3, AB3: 300 nM, AA4, AB4: zero (DMSO).
Six uL of buffer were dispensed to 1536-well Greiner black plates. Compounds and dye standards (23 nL) were transferred via Kalypsys PinTool. The plates were incubated for 15 min at room temperature, and then read on ViewLux (Perkin-Elmer) High-throughput CCD imager using 480 nm and 540 nm excitation and emission filter set.
Keywords: NIH Roadmap, MLSCN, MLI, MLSMR, qHTS, NCGC, A488, A-488, Fluorescent Profiling.

[1] = max dye equivalency: Compound Type: qHTS ECL - SigmaAldrich, active compounds read high unless noted, outcome: dye equivalency, Compound Type: qHTS ECL - MLSMR unless noted

For `Cc1cccc(N2CCN(C(c3ccccc3)c3nnnn3CC3CCCO3)CC2)c1C` (configuration not stated), the outcome [1] was “inactive”.
In the case of `COCCn1c(=O)c(-c2cc(F)cc(F)c2)nc2cnc(N3CCNCC3)nc21`, the outcome [1] is reported as “inactive [dye equivalency, Compound Type: qHTS ECL - Pharmacopeia]”.
For `CCOC(=O)c1[nH]c2ccccc2c1N=C(C)N(CC)CC`, the outcome [1] was “inactive”.
With `O=C(NC1(C(F)(F)F)N=C2SCCN2C1=O)c1ccco1` (configuration not stated) the outcome [1] was “inactive”.
For `COc1cc(C2C(C#N)=C(N)Oc3n[nH]c(-c4ccccn4)c32)cc(OC)c1OC` (configuration not stated), the outcome [1] was “inactive”.
With `Cn1c(=O)c(CCc2ccccc2)nc2cnc(Nc3ccccc3)nc21` the outcome [1] was “inactive [dye equivalency, Compound Type: qHTS ECL - Pharmacopeia]”.
For `Cc1nc2cnc(Oc3cccc(Cl)c3)nc2n(C2CC2)c1=O`, the outcome [1] was “inactive [dye equivalency, Compound Type: qHTS ECL - Pharmacopeia]”.
For `Cn1cccc1C(=O)N1CCC2(CC1)CN(c1cccc(-c3ccccc3)c1)C2`, the outcome [1] was “inactive [dye equivalency, Compound Type: qHTS ECL - Pharmacopeia]”.
For `CN(C)C(=O)c1ccc(-c2cncnc2NC2CCNCC2)cc1`, the outcome [1] was “inactive [dye equivalency, Compound Type: qHTS ECL - Pharmacopeia]”.
In the case of `COC(=O)[C@H](Cc1ccccc1)NC(=O)Nc1ccc(S(N)(=O)=O)cc1`, the outcome [1] is reported as “inactive [dye equivalency, Compound Type: qHTS ECL - DPISMR]”.
In the case of `COCCn1c(=O)c(-c2ccccc2)nc2cnc(N3CCOCC3)nc21`, the outcome [1] is reported as “inactive [dye equivalency, Compound Type: qHTS ECL - Pharmacopeia]”.
In the case of `COc1ccc(OCc2cccc(C(=O)N3CCCC3)c2)cc1`, the outcome [1] is reported as “inactive”.
With `CCOC(=O)N1CCC(C(N)=O)CC1` the outcome [1] was “inactive”.
In the case of `O=C1c2ccccc2C(=O)N1c1ccccc1S(=O)C(F)(F)F` (configuration not stated), the outcome [1] is reported as “inactive [dye equivalency, Compound Type: qHTS ECL - DPISMR]”.
For `Cc1cc(C(F)(F)F)n2ncc(-c3ccccc3)c2n1`, the outcome [1] was “inactive [dye equivalency, Compound Type: qHTS ECL - DPISMR]”.
In the case of `Cc1nc2cnc(N3CCNCC3)nc2n(Cc2ccc(F)cc2)c1=O`, the outcome [1] is reported as “inactive [dye equivalency, Compound Type: qHTS ECL - Pharmacopeia]”.
In the case of `O=c1c(-c2ccc(F)cc2)nc2cnc(N3CCNCC3)nc2n1Cc1cccs1`, the outcome [1] is reported as “inactive [dye equivalency, Compound Type: qHTS ECL - Pharmacopeia]”.
In the case of `Cn1c(=O)[nH]c(=O)c2c1nc(NCCCn1ccnc1)n2Cc1cccc(Br)c1`, the outcome [1] is reported as “inactive [dye equivalency, Compound Type: qHTS ECL - DPISMR]”.
For `Cc1c(C)c2cc3c4c(oc3c(C)c2oc1=O)CCCC4`, the outcome [1] was “inactive”.
With `O=c1c(CCc2ccccc2)nc2cnc(N3CCNCC3)nc2n1Cc1cccs1` the outcome [1] was “inactive [dye equivalency, Compound Type: qHTS ECL - Pharmacopeia]”.
In the case of `CCc1nnc(NC(=O)CSc2nnc(COc3ccc(C#N)cc3)n2-c2ccccc2)s1`, the outcome [1] is reported as “inactive”.
For `CCCN1C(=O)C(NS(=O)(=O)c2ccc(N)cc2)(C(F)(F)F)C(C(=O)OC)=C1C` (configuration not stated), the outcome [1] was “inactive [dye equivalency, Compound Type: qHTS ECL - DPISMR]”.
With `NC(=O)CSC1=Nc2ccccc2C2=NC(CCC(=O)NCc3ccc(F)cc3)C(=O)N12` (configuration not stated) the outcome [1] was “inactive [dye equivalency, Compound Type: qHTS ECL - DPISMR]”.
With `COc1ccc(OC)c2c(N)c(C#N)c(C(F)(F)C(F)(F)F)nc12` the outcome [1] was “inactive”.
With `Oc1c(Br)cc(CN(Cc2cc(Br)c(O)c(Br)c2)C2CCCCC2)cc1Br` the outcome [1] was “inactive [dye equivalency, Compound Type: qHTS ECL - NCI]”.
In the case of `C=CCn1c(SCn2nnc3ccccc3c2=O)nnc1-c1ccc(Cl)cc1`, the outcome [1] is reported as “inactive [dye equivalency, Compound Type: qHTS ECL - DPISMR]”.
In the case of `O=C(CCS(=O)(=O)c1cccc2nonc12)NCCc1ccccc1Cl`, the outcome [1] is reported as “inactive”.
In the case of `CCCc1nc2ccccc2c(C(=O)OCc2nnc(-c3cc(OC)c(OC)c(OC)c3)o2)c1CC`, the outcome [1] is reported as “inactive”.
With `CCC(=O)Nc1cccc(NC(=O)CSc2nnc(-c3ccc(NS(C)(=O)=O)cc3)n2C)c1` the outcome [1] was “inactive”.
With `c1csc(CN2CCN(Cc3cccs3)C2c2cccs2)c1` the outcome [1] was “inactive”.
In the case of `Cc1ccc(S(=O)(=O)Nc2ccccc2CNc2c(C)n(C)n(-c3ccccc3)c2=O)cc1`, the outcome [1] is reported as “inactive”.
In the case of `CCc1nnc(NC(=O)c2c(O)c3c([nH]c2=O)CCCC3)s1`, the outcome [1] is reported as “inactive”.
For `CN(C)c1ccc(-c2nc(NCCN3CCOCC3)c3ccccc3n2)cc1`, the outcome [1] was “inactive [dye equivalency, Compound Type: qHTS ECL - Pharmacopeia]”.
With `Cc1ccc2[nH]c(=O)c(-c3nc4c(C)cccn4c3NCc3ccco3)cc2c1` the outcome [1] was “inactive”.
For `CCOC(=O)c1cc2n(c1C)-c1ccccc1C2=O`, the outcome [1] was “inactive”.
For `CCOc1ccc(-n2c(SC(C)C(=O)OC)nc3c(c2=O)SCC3)cc1` (configuration not stated), the outcome [1] was “inactive”.
For `Brc1ccc(Nc2c3c(nc4ncnn24)CCC3)cc1`, the outcome [1] was “inactive”.
In the case of `CNC(=O)NCCN1CCCC1=O`, the outcome [1] is reported as “inactive”.
With `CCNC(=O)CCc1nc(-c2ccc(C(C)(C)C)cc2)no1` the outcome [1] was “inactive [dye equivalency, Compound Type: qHTS ECL - DPISMR]”.
For `Cc1cc(Br)ccc1NC(=O)C1CCCO1` (configuration not stated), the outcome [1] was “inactive [dye equivalency, Compound Type: qHTS ECL - DPISMR]”.
In the case of `CCCC1C(c2ccccc2)C(C#N)(C#N)C2(C#N)CC1(N)NC2=O` (configuration not stated), the outcome [1] is reported as “inactive [dye equivalency, Compound Type: qHTS ECL - DPISMR]”.
In the case of `CC(=O)c1c(C)[nH]c(C(=O)NCCCN2CCCC2)c1C`, the outcome [1] is reported as “inactive”.
With `Cn1cc(-c2nc3cnc(N4CCNCC4)nc3n(CCc3ccccc3)c2=O)c2ccccc21` the outcome [1] was “inactive [dye equivalency, Compound Type: qHTS ECL - Pharmacopeia]”.
In the case of `CC(=O)c1sc2nc(SCC(=O)N3CCCCC3)[nH]c(=O)c2c1C`, the outcome [1] is reported as “inactive [dye equivalency, Compound Type: qHTS ECL - DPISMR]”.
For `CCCOP(=O)(c1ccc(N(C)C)cc1)C(O)c1cc(OC)c(OC)c(OC)c1` (configuration not stated), the outcome [1] was “inactive [dye equivalency, Compound Type: qHTS ECL - DPISMR]”.
In the case of `COc1ccccc1-c1nc(NCc2cccs2)c2ccccc2n1`, the outcome [1] is reported as “inactive [dye equivalency, Compound Type: qHTS ECL - Pharmacopeia]”.
With `CC(=O)N1CCC(C(=O)Nc2nc(-c3ccccc3)ns2)CC1` the outcome [1] was “inactive [dye equivalency, Compound Type: qHTS ECL - DPISMR]”.
In the case of `N#Cc1cccc(-c2ccc3ncnc(NCc4cccs4)c3c2)c1`, the outcome [1] is reported as “inactive [dye equivalency, Compound Type: qHTS ECL - Pharmacopeia]”.
With `COc1ncc2nc(-c3ccc(Cl)cc3)c(=O)n(-c3ccccc3)c2n1` the outcome [1] was “inactive [dye equivalency, Compound Type: qHTS ECL - Pharmacopeia]”.
With `COc1ccc2c3c(c(=O)oc2c1OCC(=O)C(C)(C)C)CCCC3` the outcome [1] was “inactive [dye equivalency, Compound Type: qHTS ECL - DPISMR]”.
With `CCOc1ccccc1-n1c(SCC(=O)N2CCCC2)nnc1-c1ccoc1C` the outcome [1] was “inactive”.
With `CCOC(=O)N1CCC(NC(=O)CN2C(=O)COc3ccc(C(C)(C)C)cc32)CC1` the outcome [1] was “inactive [dye equivalency, Compound Type: qHTS ECL - DPISMR]”.
With `CC1(C)CC(=O)C=C(NCc2ccncc2)C1` the outcome [1] was “inactive”.
With `Oc1ccc2ccccc2c1C=NCc1c(O)ccc2ccccc12` the outcome [1] was “inactive [dye equivalency, Compound Type: qHTS ECL - NCI]”.
With `COc1cccc(NS(=O)(=O)c2ccc3[nH]cc(C(=O)NCCCOC(C)C)c(=O)c3c2)c1` the outcome [1] was “inactive”.
For `O=c1c2c(nc3n1CCCCC3)sc1c(O)cccc12`, the outcome [1] was “inactive”.
For `O=C(CN1CCN(c2ccc(F)cc2)CC1)Nc1cccc(C(F)(F)F)c1`, the outcome [1] was “inactive [dye equivalency, Compound Type: qHTS ECL - DPISMR]”.
In the case of `CCc1c(C)nc(N)n2c(SCC(=O)N3CCN(c4ccccc4)CC3)nnc12`, the outcome [1] is reported as “inactive”.
With `O=C(Nc1cccc(F)c1)N1CCC2(CC1)CCN(S(=O)(=O)c1ccccc1)CC2` the outcome [1] was “inactive [dye equivalency, Compound Type: qHTS ECL - Pharmacopeia]”.
In the case of `COc1ccc(-c2nnc(SCC(=O)c3ccco3)n2-c2ccccc2)cc1`, the outcome [1] is reported as “inactive”.
With `CCn1c(SCC(=O)NCC2CCCO2)nc2cc(S(=O)(=O)N3CCCCC3)ccc21` (configuration not stated) the outcome [1] was “inactive”.
For `O=c1c(-c2cccs2)nc2cnc(Oc3ccccc3)nc2n1-c1ccccc1`, the outcome [1] was “inactive [dye equivalency, Compound Type: qHTS ECL - Pharmacopeia]”.
With `COCCn1c(=O)c(-c2cccc(F)c2)nc2cncnc21` the outcome [1] was “inactive [dye equivalency, Compound Type: qHTS ECL - Pharmacopeia]”.
With `CCCn1c(SCC(N)=O)nnc1C(C)C` the outcome [1] was “inactive”.
For `C=CCNC(=O)CCCC(=O)NCC=C`, the outcome [1] was “inactive [dye equivalency, Compound Type: qHTS ECL - DPISMR]”.
In the case of `CN1CCN2c3ccccc3Cc3ccccc3[C@@H]2C1`, the outcome (dye equivalency, Compound Type: qHTS ECL - Prestwick) is reported as “inactive” and the outcome (dye equivalency, Compound Type: qHTS ECL - SigmaAldrich) is reported as “inactive”.
In the case of `CSc1nc(O)c(Cc2ccccc2)c(=O)[nH]1`, the outcome [1] is reported as “inactive”.
In the case of `O=C(Cn1c(-c2ccc(Cl)cc2)noc1=O)N1CCN(c2ccccc2F)CC1`, the outcome [1] is reported as “inactive”.
For `CCN(Cc1cc2cc(C)ccc2[nH]c1=O)S(=O)(=O)c1ccccc1`, the outcome [1] was “inactive”.
In the case of `CCCCOc1ccc(Cl)cc1CSc1nncn1N`, the outcome [1] is reported as “inactive [dye equivalency, Compound Type: qHTS ECL - DPISMR]”.
In the case of `O=c1cc(-c2ccccc2)[nH]c2nc(Cl)ccc12`, the outcome [1] is reported as “inactive [dye equivalency, Compound Type: qHTS ECL - SigmaAldrich]”.

— PubChem BioAssay AID591 (National Center for Advancing Translational Sciences (NCATS), 2007)
